From PubChem
An excerpt weighted towards active compounds, which were near 8.7% of everything screened.
G9a block = inhibitors of human histone lysine methyltransferase G9a | Q96KQ7 | Potency, µM (series often up to 102 µM), most hits filed as inhibitors | actives 8.8% (n = 350,000) | G9a H3K9 monomethylation, AlphaScreen, 2 h; further: nearly all actives have a fitted effect of over 75% in size
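G9a (20 nM) was preincubated 15 min with compound, then reacted 2 h at room temperature with 500 nM biotin-H3K9 peptide and 20 µM SAM. Monomethyl-H3K9 detected by AlphaScreen using anti-H3K9me1 antibody.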
12-LOX inh = ALOX12 (human) lipoxygenase inhibition. P18054. purified 12hLO, xylenol orange hydroperoxide absorbance. AID 1671190. actives 1.1% (n = 580,000). Potency, µM (doses to about 108 µM), actives largely listed as inhibitors
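Hydroperoxide product was detected by ferrous iron/xylenol orange as the 573 to 405 nm absorbance ratio. Arachidonic acid at 40 uM (final) was turned over for 30 min at room temperature by 150 nM human 12hLO, pH 7.0 Hepes buffer, after 15 min compound preincubation.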
JMJD2A Tudor inh = JMJD2A Tudor domain (human) inhibition; AlphaScreen JMJD2A-Tudor / H3K4me3 peptide binding; Potency, µM (doses to about 114 µM), most hits filed as inhibitors; actives 4.4% (n = 390,000); AID 504339; further: nearly all actives have a fitted effect of over 50% in size
Target sequence (O75164 whole entry, looked up, the tested form may be a part): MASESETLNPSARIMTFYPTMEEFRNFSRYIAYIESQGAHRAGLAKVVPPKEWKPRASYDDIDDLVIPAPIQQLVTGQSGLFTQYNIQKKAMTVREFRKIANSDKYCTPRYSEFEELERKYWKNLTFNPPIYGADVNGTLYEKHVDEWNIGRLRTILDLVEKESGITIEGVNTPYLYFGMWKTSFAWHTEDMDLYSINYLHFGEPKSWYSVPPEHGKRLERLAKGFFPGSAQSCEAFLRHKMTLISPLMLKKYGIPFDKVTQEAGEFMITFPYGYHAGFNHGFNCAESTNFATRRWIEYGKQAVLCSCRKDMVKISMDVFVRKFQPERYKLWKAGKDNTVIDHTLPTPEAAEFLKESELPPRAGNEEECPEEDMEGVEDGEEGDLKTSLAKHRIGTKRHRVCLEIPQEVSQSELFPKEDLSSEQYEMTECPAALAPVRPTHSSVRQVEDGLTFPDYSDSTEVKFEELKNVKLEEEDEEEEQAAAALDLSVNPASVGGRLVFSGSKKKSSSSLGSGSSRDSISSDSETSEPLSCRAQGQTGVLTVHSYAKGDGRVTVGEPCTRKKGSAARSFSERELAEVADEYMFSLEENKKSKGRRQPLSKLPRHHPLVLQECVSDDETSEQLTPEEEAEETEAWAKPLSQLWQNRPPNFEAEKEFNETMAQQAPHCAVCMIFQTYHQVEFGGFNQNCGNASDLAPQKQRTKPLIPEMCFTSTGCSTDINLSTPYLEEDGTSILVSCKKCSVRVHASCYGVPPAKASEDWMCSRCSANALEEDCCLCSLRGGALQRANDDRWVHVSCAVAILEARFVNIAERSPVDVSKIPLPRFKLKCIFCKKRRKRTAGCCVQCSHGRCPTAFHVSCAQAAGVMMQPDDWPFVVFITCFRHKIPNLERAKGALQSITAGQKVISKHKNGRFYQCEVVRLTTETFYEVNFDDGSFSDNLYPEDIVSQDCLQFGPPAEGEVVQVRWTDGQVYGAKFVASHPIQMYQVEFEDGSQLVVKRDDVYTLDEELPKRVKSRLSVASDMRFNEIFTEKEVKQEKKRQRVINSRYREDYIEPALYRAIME
Sfp inh = inhibitors of Bacillus subtilis Sfp phosphopantetheinyl transferase; Q9F4F7; Biochemical Sfp PPTase activity, qHTS; Potency, µM, hits mostly inhibitors; actives 3.5% (n = 310,000); AID 1490;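 further: the enzyme is Sfp with the accession as filed and its product quenches rhodamine fluorescence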
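With Hepes-Na pH 7.6 buffer containing 10 mM MgCl2, Sfp (15 nM) modified BHQ-2-YbbR (12.5 uM) using rhodamine-CoA (5 uM). Two reads 30 minutes apart at 525/598 nm yielded each well's rate.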
BAZ2B inh = inhibitors of human BAZ2B bromodomain; Q9UIF8; AlphaScreen BAZ2B-H3K14Ac peptide displacement; Potency, µM (series often up to 114 µM), usual class: inhibitors; actives 4.4% (n = 360,000); further: nearly all actives have a fitted effect of over 60% in size
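AlphaScreen displacement: compounds (up to 110uM) incubated 30 min at room temperature with a preformed 50 nM BAZ2B/50 nM biotinylated H3K14Ac peptide complex in PBS pH 7.4 with Tween-20. Donor and acceptor beads at 10 ug/mL final added, 20 min light-protected before reading.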
HP1b chromo inh = inhibitors of HP1-beta chromodomain binding to methylated histone tails. P83916. AlphaScreen HP1-beta / biotin-H3K9me3 peptide binding. Potency, µM (highest dose often 114 µM), most hits filed as inhibitors. actives 0.56% (n = 390,000); further: nearly all actives have a fitted effect of over 70% in size
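Compound inhibition of the preformed complex between 50 nM HP1-beta and 50 nM biotinylated H3K9me3 peptide was read by AlphaScreen. Buffer was PBS pH 7.4 with 0.01% Tween-20. Incubations ran 30 min at room temperature, with 10 ug/mL donor/acceptor beads.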
Numbers stand for hits; ! = not confirmed by another sample; [ ] = another dose, or the depositor's remark. The call rests on the fitted dose curve; in most records, active means well fitted curve in the direction sought with a large enough effect; inconclusive means small, poorly fitted or top-dose-only effect, or another doubt; inactive means no such curve, though single readings can be large; an effect the other way counts as inactive or inconclusive.

`Cc1ccc(/C=N/N2CCN(Cc3ccccc3)CC2)cc1` gave G9a block inconclusive, 12-LOX inh inactive, JMJD2A Tudor inh 79µM, Sfp inh inactive, BAZ2B inh inconclusive and HP1b chromo inh inactive.
For O=C(Cn1ccn(-c2ccc(F)c(F)c2)c(=O)c1=O)Nc1cccc(Cl)c1 the results were 12-LOX inh inactive.
Brc1ccc(/C=N/Nc2nc3ccccc3o2)cc1 was read as G9a block 28µM, 12-LOX inh inconclusive, JMJD2A Tudor inh inactive, Sfp inh inactive, BAZ2B inh inactive and HP1b chromo inh inactive.
Screening COc1ccc(Nc2cc(C)nc(-n3nc(C)cc3C)n2)cc1Cl returned G9a block inactive, 12-LOX inh inactive, JMJD2A Tudor inh inconclusive, BAZ2B inh 6.3µM and HP1b chromo inh inactive.
Screening COc1cc2[nH]c(=S)nc(NC3CCCC3)c2cc1OC returned G9a block 32µM, Sfp inh inactive and BAZ2B inh inactive.
Screening COC[C@@H]1CN(C(=O)c2cccn2C)C[C@H]1c1nc(C2CC2)no1 returned 12-LOX inh inactive.
Screening CC(C)CC(=O)N1CCCN(S(=O)(=O)c2ccccc2)CCC(=O)NCC1 returned 12-LOX inh inactive.
`CCOC(=O)c1c(NC(N)=O)sc(C)c1C` gave G9a block inactive, 12-LOX inh inactive, JMJD2A Tudor inh inactive, Sfp inh inactive, BAZ2B inh inactive and HP1b chromo inh inactive.
CC(C)(C)NC(=S)NCc1ccc2c(c1)OCO2 was read as G9a block inactive, 12-LOX inh inactive, JMJD2A Tudor inh inactive, Sfp inh inactive, BAZ2B inh inactive and HP1b chromo inh inactive.
Screening C#CCN1CCN(c2ccc(C#N)cc2F)CC1 returned 12-LOX inh inactive.
`CN(Cc1ccco1)C(=O)c1ccc(-n2cnnn2)cc1` gave 12-LOX inh inactive.
For COc1cccc(N2CCN(Cc3cccnc3)CC2)c1 the results were G9a block 14µM, 12-LOX inh inconclusive, JMJD2A Tudor inh 3.2µM, Sfp inh inactive, BAZ2B inh 40µM and HP1b chromo inh 56µM.
For Cc1ccc(-n2c(C)cc(C(=O)OCC(=O)N3CCOCC3)c2C)cc1 the results were 12-LOX inh inactive, JMJD2A Tudor inh inactive and HP1b chromo inh inconclusive.
OC(CNCc1ccco1)Cn1c2ccc(Br)cc2c2cc(Br)ccc21 (centres undefined) was read as G9a block inactive, 12-LOX inh 6.3µM, JMJD2A Tudor inh inactive, Sfp inh 20µM, BAZ2B inh inactive and HP1b chromo inh inactive.
For Cn1cc(C(=O)O)c(=O)c2cc(S(=O)(=O)N3CCCCC3)ccc21 the results were G9a block inconclusive, 12-LOX inh inactive, JMJD2A Tudor inh 89.1µM, BAZ2B inh inactive and HP1b chromo inh inactive.
O=S(=O)(c1ccccc1)c1nnn2c1nc(NCc1ccncc1)c1ccccc12 was read as 12-LOX inh inactive[6.33 µM].
For O=Cc1cc2ccccc2o1 the results were 12-LOX inh inactive.
`N#CC(=C=[N-])c1nc2ccccc2nc1-[n+]1cccc(NC(=O)c2ccccc2)c1` gave G9a block inactive, 12-LOX inh inactive, JMJD2A Tudor inh inactive, Sfp inh 8.9µM, BAZ2B inh inactive and HP1b chromo inh inactive.
For O=C(NC1CCCN(c2cc(-c3ccc(F)cc3)[nH]n2)C1)c1cc2ccccc2[nH]1 (centres undefined) the results were 12-LOX inh inactive.
Screening Cc1sc2nc(CC(=O)NN)[nH]c(=O)c2c1C returned G9a block 39.8µM, 12-LOX inh inactive, JMJD2A Tudor inh inactive, Sfp inh inconclusive, BAZ2B inh inactive and HP1b chromo inh inactive.
Screening CCOc1cc2[nH]c(=S)n(C(C)C)c(=O)c2cc1OCC returned G9a block inactive, 12-LOX inh inactive, JMJD2A Tudor inh inactive, Sfp inh inactive, BAZ2B inh inactive and HP1b chromo inh inactive.
`S=C1NC2(CCCCC2)Nc2ccccc21` gave G9a block 44.7µM, 12-LOX inh inactive, JMJD2A Tudor inh inactive, Sfp inh inactive, BAZ2B inh inconclusive and HP1b chromo inh inactive.
`CC(=C/c1ccco1)/C=N/NC(=O)Cc1cccn1C` gave G9a block inconclusive, 12-LOX inh inconclusive, JMJD2A Tudor inh inactive, Sfp inh inactive, BAZ2B inh 45µM and HP1b chromo inh inactive.
Screening COc1ccc(C(=O)N2CC(Oc3ccccc3-c3nc(-c4ccccc4)no3)C2)cc1 returned 12-LOX inh inactive.
COc1ccc2c(c1)CCC/C2=N\O was read as 12-LOX inh inactive.
`O=C(O)C(Sc1ccncn1)c1ccccc1` (centres undefined) gave G9a block inactive, 12-LOX inh inactive, JMJD2A Tudor inh inactive, Sfp inh inactive, BAZ2B inh inactive and HP1b chromo inh inactive.
O=C(O)C(c1c[nH]c2cc(F)ccc12)N1CCN(C(c2ccccc2)c2ccccc2)CC1 (centres undefined) was read as 12-LOX inh 18µM.
For CC(C)(C)c1cc(NS(=O)(=O)c2ccc3c(c2)OCCO3)on1 the results were G9a block inactive, 12-LOX inh inconclusive, JMJD2A Tudor inh inactive, Sfp inh inactive, BAZ2B inh inactive and HP1b chromo inh inactive.
OC(c1ccc2c(c1)OCO2)c1nccc2ccccc12 (centres undefined) was read as G9a block 44.7µM, 12-LOX inh inconclusive, JMJD2A Tudor inh inconclusive, Sfp inh inactive, BAZ2B inh inactive and HP1b chromo inh inactive.
COC1C(=O)N(c2cccc(F)c2)C12CCN(C(=O)CCc1c[nH]c3ccccc13)CC2 (centres undefined) was read as 12-LOX inh inactive.
CCOC(=O)/C=C/C(=O)Nc1cc(S(=O)(=O)Nc2ccc(OC)cc2)ccc1N1CCOCC1 was read as G9a block 45µM, 12-LOX inh inconclusive, JMJD2A Tudor inh inactive, BAZ2B inh inactive and HP1b chromo inh inactive.
Screening FC(F)Oc1ccc(-c2csc(=Nc3cccnc3)n2CC2CCCO2)cc1 (centres undefined) returned G9a block inconclusive, 12-LOX inh inactive, JMJD2A Tudor inh inactive, Sfp inh inactive, BAZ2B inh 45µM and HP1b chromo inh inconclusive.
`Cc1ccc(-c2cc(C(=O)Nc3ccc(C(N)=O)cc3)c3ccccc3n2)o1` gave 12-LOX inh 7.94µM.
